High-throughput results as filed in PubChem BioAssay.
HCMV antiviral: inhibitors of human cytomegalovirus | HFF cells, HCMV-luciferase reporter, 72 h; stronger effect = lower value | activity change, negative = inhibition, % at 57.5 µM | actives 4.5% (n = 410,000) | AID 1259415; in the data active = activity change below about -60%; inconclusive = no clear call, values can overlap the other calls; inactive = above about -39%
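Screen run at 2 compound doses on HFFs infected with reporter HCMV, MOI 1 PFU/cell. Luciferase activity from cell lysates at 72 h post infection gave inhibition relative to buffer-only and Salinomycin wells.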
HCV inh: inhibitors of hepatitis C virus infection; Huh7.5.1 HCVcc-Cre infection, luciferase reporter, 44 h; Potency, µM (titrated, usually from 41.8 µM), most hits filed as inhibitors; actives 3.4% (n = 340,000)
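Compounds are dispensed onto cells plated 4 h earlier at 1,000 per well, with HCVcc-Cre virus (about 0.5 moi) added next. Following 44 h of culture, luminescent signal is measured for 15 sec after 15 min with substrate at room temperature.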
FMDV inh: blocks foot and mouth disease virus | FMDV antiviral cell-based qHTS | Potency, µM (top dose mostly 57.9 µM), usual class: inhibitors | actives 1.2% (n = 410,000); calls by dose curve; tested in HEK293T cells; also: read-out not given here; nearly all actives have a fitted effect of over 45% in size
Sm TGR block: inhibitors of Schistosoma mansoni thioredoxin glutathione reductase; Q962Y6; purified TGR, DTNB reduction, TNB absorbance 405 nm; Potency, µM (highest dose often 114 µM), usual class: inhibitors; actives 3% (n = 360,000); AID 485364; also: nearly all actives have a fitted effect of over 60% in size
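Kinetic colorimetric format: TGR-catalysed, NADPH-driven DTNB reduction monitored via TNB absorbance. Enzyme dispensed at 20 nM; compound exposure 15 min at room temperature before reaction start.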
VACV Venus inh: vaccinia inhibition (Venus reporter) | Potency, µM (titrated, usually from 36.5 µM), most hits filed as inhibitors | Vaccinia virus Venus reporter expression, fluorescence | actives 0.46% (n = 330,000) | AID 720580; calls by dose curve; tested in A549 cells; also: nearly all actives have a fitted effect of over 30% in size
Vaccinia mCherry: inhibitors of vaccinia virus infection (mCherry reporter signal); Vaccinia virus mCherry reporter infection, fluorescence; Potency, µM (highest dose often 36.5 µM), actives largely listed as inhibitors; actives 0.63% (n = 310,000); AID 720579; calls by dose curve; tested in A549 cells; also: nearly all actives have a fitted effect of over 35% in size
Numbers stand for hits; . = inactive; ? = inconclusive; / = not tested or not shown; ! = a repeat was not active; [ ] = remark or other dose. This is a sample that favours compounds with a hit; in the whole collection about 9.3% have one here. Unless noted, calls follow the shape of the dose curve; as a rule, active = well fitted curve in the direction sought with a large enough effect; inconclusive = small, poorly fitted or top-dose-only effect, or another doubt; inactive = no such curve, though single readings can be large; an effect the other way counts as inactive or inconclusive.

SMILES | HCMV antiviral | HCV inh | FMDV inh | Sm TGR block | VACV Venus inh | Vaccinia mCherry
CCN(CC)S(=O)(=O)c1ccc(C(=O)Nc2nnc(CSC)o2)cc1 | . | . | . | . | / | /
CS(=O)c1ccccc1-c1nc(-c2ccc(Cl)cc2)no1 (stereo unspecified) | . | ? | . | . | . | .
COc1ccc(-c2[nH]ncc2/C=N\NC(=O)c2ccc(C(C)(C)C)cc2)cc1OC | . | . | . | . | . | ?
O=C(CCc1nc(-c2ccccc2Cl)no1)NCC1CCCO1 (stereo unspecified) | . | . | . | . | . | .
CO/N=C/NC(=O)Cc1cn(-c2ncc(C(F)(F)F)cc2Cl)c2ccccc12 | . | ? | ? | . | ? | /
Cc1nnc(N/N=C/c2ccc(Br)cc2)n1N | . | . | . | . | / | /
Cc1[nH]c2ccccc2c1C(=O)COC(=O)C1CCC1 | . | . | . | . | . | .
CC(C)(C)c1ccc(-c2noc(CCC(=O)NCc3ccco3)n2)cc1 | -81.2 | ? | . | . | ? | .
COc1ccc(/C=N/NC(=O)CCn2cnc(-c3ccccc3)c2-c2ccccc2)cc1 | -82.6 | . | ? | . | / | /
CCCOc1ccccc1-n1sc2c(c1=S)-c1cc(OC)cc3c1N(C(=O)C3=O)C2(C)C | . | 13µM | ? | . | . | .
Nc1ccc(-c2cc3ccccc3c(=O)o2)cc1 | -61.8 | ? | ? | / | . | ?
O=C1OC(c2ccccc2)(c2ccc3cc(O)ccc3c2)c2ccccc21 (stereo unspecified) | . | ? | . | / | ? | 7.9µM
COc1ccc(OC)c(CNC(=O)C2CCN(S(=O)(=O)N3CCCCC3)CC2)c1 | . | . | . | . | . | .
CCc1cc(=O)oc2cc3occ(-c4ccc(OC)c(F)c4)c3cc12 | -67.9 | ? | ? | . | . | ?
COc1ccc(NC(=O)Cc2csc(NC(=O)Nc3ccccc3OC)n2)c(OC)c1 | . | . | ? | . | . | ?
Cc1ccc(SC[C@H](C)CN2CC[C@H](NC(=O)OCc3ccccc3)CCC2=O)cc1 | . | . | . | . | . | .
O=C(Nc1ccc2oc(-c3ccncc3)nc2c1)c1ccc(Br)o1 | . | . | . | ? | . | .
CC(C)N(Cc1ccccc1)C(=O)C1CCCN(c2ncnc3c2nc2n3CCCCC2)C1 (stereo unspecified) | -60 | ? | ? | . | / | /
COc1ccc(N(C(=O)c2ccco2)C(C(=O)NC2CCCCC2)c2cccs2)cc1OC (stereo unspecified) | . | . | . | . | . | /
CCOc1ccc(CCNC(=O)c2ccccc2OCc2c(C)noc2C)cc1OCC | . | 7.1µM | . | . | . | .
COc1ccc(CCNC(=O)Cc2cc(OC)c(OC)cc2[N+](=O)[O-])cc1OC | . | . | . | . | . | /
COc1ccccc1NC(=S)N(Cc1ccccn1)Cc1ccccc1Cl | -63 | . | . | . | . | .
Cc1ccc(S(=O)(=O)Cc2ccc(C(=O)N3CCN(c4cccc(Cl)c4)CC3)o2)cc1 | ? | / | . | . | . | ?
Cc1ccc2c(c1)N(Cc1ccccn1)C(=O)C(C)O2 (stereo unspecified) | . | . | . | . | . | .
COc1ccccc1N1CCN(CCCNC(=O)C2CCCN(c3ncnc4c3nc3n4CCCCC3)C2)CC1 (stereo unspecified) | . | 13µM | ? | . | / | /
SMILES | HCMV antiviral | HCV inh | FMDV inh | Sm TGR block | VACV Venus inh | Vaccinia mCherry
CC(C)Oc1ccc(CN2CCC2(C)C(=O)Nc2cccc3cccnc23)cc1 (stereo unspecified) | -77.9 | / | . | / | . | .
Cc1ccc(Nc2nc(N)nc(CN3CCN(c4ccccc4)CC3)n2)cc1Cl | . | ? | . | . | / | /
Fc1ccc(Nc2c(-c3ccccn3)nc3ccc(Cl)cn23)cc1 | . | / | . | . | . | .
O=C(OCc1c(-c2ccccc2)ncc2ccccc12)c1ccccc1C(F)(F)F | . | .[8.37 µM] | . | / | ? | .
CC(C)(CN1CCNCC1)NS(=O)(=O)c1ccc(Cl)cc1 | . | 4µM | ? | . | / | /
O=C(Nc1cccc(-c2nc3ccccc3s2)c1)c1cc(-n2cnnc2)ccc1Cl | / | 13µM | . | . | / | /
Brc1ccc(-c2ccc(CNCCSc3nnnn3-c3ccccc3)o2)cc1 | . | / | . | 18µM | . | .
COCCNC(=S)Nc1cccc2cnccc12 | . | ? | . | ? | . | .
N#Cc1c(N2CCN(C(=O)c3ccco3)CC2)nc(-c2ccccc2)c2c1CCCC2 | -78 | ? | ? | . | ? | ?
COc1ccc(/C=C/C(=O)NCCc2ccc(S(N)(=O)=O)cc2)cc1 | . | . | . | . | . | .
Cc1ccc(C(=O)OCC(=O)Nc2nc(-c3ccccc3)cs2)cc1NC(=O)c1ccco1 | . | 11µM | 25µM | / | ? | ?
COc1ccc2ccccc2c1C1CC(=O)N2CN(C3CCCCC3)CSC2=C1C#N (stereo unspecified) | . | . | ? | 28.2µM | . | .
O=C(O)c1ccc(Nc2nc3ccccc3c3nncn23)cc1 | . | / | . | . | . | .
O=C(/C=N/O)Nc1ccc2sc3ccccc3c2c1 | . | 12.6µM | . | . | .[7.34 µM] | .[7.34 µM]
COc1ccc(/C=N/Nc2nnc(C)n2N)cc1OC(C)=O | . | . | . | . | ? | 22µM
COC(=O)c1ccccc1NC(=O)/C=N/O | . | ? | . | . | . | .
Cc1cc(C(=O)NCC(=O)O)c(C)o1 | . | . | / | . | . | .
COc1ccc(-c2noc(CCCC(=O)NCc3ccco3)n2)cc1OC | . | . | . | 39.8µM | . | .
CCc1ccccc1NC(=O)c1ccc(CN2CCC(Cc3ccccc3)CC2)cc1 | . | 13µM | . | . | ? | /
O=C(c1cc(COc2ccc3ncccc3c2)on1)N1CCC(O)CC1 | -82 | 8.9µM | . | . | . | .
COc1ccc(C)cc1N(C(=O)c1ccc(F)cc1)c1nc2ccccc2s1 | . | ? | . | . | . | .
CC(C)(C)n1nnnc1C(c1ccccc1)N1CCN(c2ncccc2C(F)(F)F)CC1 (stereo unspecified) | . | / | ? | / | . | .
O=C(C1CCCN(c2ncnc3c2nc2n3CCCCC2)C1)N1CCN(c2ccccc2)CC1 (stereo unspecified) | -62 | ? | ? | . | / | /
Cc1cccc(-c2noc(CCCC(=O)NCc3ccco3)n2)c1 | . | / | . | . | .[7.34 µM] | .[7.34 µM]
COc1ccc(C2CC(=O)N3CN(Cc4ccco4)CSC3=C2C#N)cc1 (stereo unspecified) | . | . | . | 39.8µM | / | /
SMILES | HCMV antiviral | HCV inh | FMDV inh | Sm TGR block | VACV Venus inh | Vaccinia mCherry
COc1ccc(N(C(C)=O)C2C=CS(=O)(=O)C2)c(OC)c1 (stereo unspecified) | . | . | . | . | . | .
C[C@@H]1ON(C)[C@H]2C[C@H]3c4cc(N5CCOCC5)ccc4CCN3C(=O)[C@@H]12 | . | .[8.37 µM] | . | / | . | .
O=C(Oc1c(Cl)cc(Cl)c2cccnc12)c1ccco1 | -102 | ? | ? | . | ? | 13µM
COc1ccc(/C=C2\C=Cc3ccccc32)cc1 | / | / | / | / | . | .
COc1ccc(NCc2cccn2-c2nnc(N3CCOCC3)s2)cc1OC | . | / | . | 31.6µM | . | .
COc1ccccc1C/C(N)=N/O | . | . | . | . | . | .
CC(NC(=S)Nc1ccc(OC(F)F)c(Cl)c1)C(C)(C)C (stereo unspecified) | ? | 11.2µM | . | . | ? | .
COc1ccccc1-n1c(=O)oc2ccc(Cl)cc2c1=O | -95.3 | ? | . | . | 12.6µM | /
CC(=O)Nc1ccc(NC(=O)COc2cccc3ccccc23)cc1 | . | / | . | / | . | .
